# Measurements: PubChem BioAssay AID720 (The Scripps Research Institute Molecular Screening Center, 2007)
# Hit rate of the full screen: of about 97,000 compounds, about 140 (0.14%) were called active.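 The calls were made as follows: active = inhibition above the screen-wide mean inhibition plus 3 SD (cut at about 15% in these data); inactive = the rest.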 Many of the other results were omitted from the sample, so actives are more common in it than they were.
# Molecular target: Ephrin type-B receptor 4 (Homo sapiens) (UniProt P54760)
# Sequence (P54760 whole entry, looked up): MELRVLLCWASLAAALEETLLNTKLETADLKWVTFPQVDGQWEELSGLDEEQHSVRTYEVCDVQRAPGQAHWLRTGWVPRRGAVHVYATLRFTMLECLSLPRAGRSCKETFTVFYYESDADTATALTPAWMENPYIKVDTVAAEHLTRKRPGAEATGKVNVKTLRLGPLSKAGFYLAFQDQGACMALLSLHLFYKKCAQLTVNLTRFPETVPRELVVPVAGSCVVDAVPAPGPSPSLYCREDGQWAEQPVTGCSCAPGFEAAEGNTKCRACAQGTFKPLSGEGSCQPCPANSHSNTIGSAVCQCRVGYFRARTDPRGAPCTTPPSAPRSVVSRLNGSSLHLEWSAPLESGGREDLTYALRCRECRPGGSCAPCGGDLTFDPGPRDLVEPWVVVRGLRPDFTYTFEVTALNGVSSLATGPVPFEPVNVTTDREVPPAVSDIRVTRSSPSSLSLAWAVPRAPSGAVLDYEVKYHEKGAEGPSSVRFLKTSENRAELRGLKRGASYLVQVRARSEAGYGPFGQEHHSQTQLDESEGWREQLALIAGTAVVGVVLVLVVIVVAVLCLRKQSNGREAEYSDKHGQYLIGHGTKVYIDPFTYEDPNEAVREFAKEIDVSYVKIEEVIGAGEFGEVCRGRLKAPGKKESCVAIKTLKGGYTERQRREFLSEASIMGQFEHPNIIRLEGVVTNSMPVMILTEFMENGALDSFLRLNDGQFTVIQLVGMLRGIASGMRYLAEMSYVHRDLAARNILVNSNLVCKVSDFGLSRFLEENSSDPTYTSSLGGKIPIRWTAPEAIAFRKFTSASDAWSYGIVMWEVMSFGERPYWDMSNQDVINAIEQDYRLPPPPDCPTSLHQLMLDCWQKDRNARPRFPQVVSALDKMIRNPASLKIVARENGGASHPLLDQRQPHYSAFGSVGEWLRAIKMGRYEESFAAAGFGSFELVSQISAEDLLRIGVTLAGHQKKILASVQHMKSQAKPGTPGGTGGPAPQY
# Assay: blockers of EphB4 ligand binding – biochemical, TNYL-RAW peptide probe, fluorescence polarization, primary screen (AID 720);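 also: 0% = DMSO wells and 100% = excess unlabeled TNYL-RAW peptide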
# Settings: EphB4 LBD / TNYL-RAW-Alexa532 peptide, at 7 µM, active compounds read high
row,SMILES,inhibition
1,COC(=O)c1ccc(NC(=O)C23CC4CC(C2)CC(n2cnc(Cl)n2)(C4)C3)cc1,3.33% (inactive)
2,COc1ccccc1NC(=O)C1CCCN(c2cc(C)nc3ncnn23)C1 (stereo not given),-5.56% (inactive)
3,O=c1[nH][nH]c(C(F)(F)F)c1C=NCc1ccccc1Cl,2.43% (inactive)
4,O=S(=O)(Cc1cc(Sc2ccccc2)nc(-c2ccccc2)n1)c1ccccc1,-3.64% (inactive)
5,COc1cc(C)c(C(C)C)cc1S(=O)(=O)n1ccnc1,1.74% (inactive)
6,CCOc1cc(N2CCOCC2)c(OCC)cc1NC(=O)COC(=O)[C@H](Cc1c[nH]c2ccccc12)NC(C)=O,5.55% (inactive)
7,CC(C)Cc1oc(C(=O)O)cc1CN,-0.3% (inactive)
8,Cn1c2ccccc2n2c(=O)c(=O)n(CC(=O)c3ccc(F)cc3)nc12,0.04% (inactive)
9,O=C(NCCCCc1ccccc1)C1CC(c2ccc([N+](=O)[O-])cc2)=NO1 (stereo not given),1.72% (inactive)
10,Cc1cc2nc(C)n(CCCNC(=O)Nc3ccccc3)c2cc1C,-0.81% (inactive)
11,NC(=O)c1c(NC(=O)CSc2nnc(-c3ccco3)n2N)sc2c1CCCC2,0.73% (inactive)
12,Cc1cc(C)nc(SC(C)C(=O)N/N=C/c2cccs2)n1 (stereo not given),2.66% (inactive)
13,CC(=O)c1cccc(NC(=O)N2CCCC2C(=O)NCCc2ccccc2)c1 (stereo not given),0.44% (inactive)
14,CC(C)c1ccc(N2CCN(C(=O)c3ccccc3NC(=O)/C=C(\C(=O)O)c3ccccc3)CC2)cc1,-2.32% (inactive)
15,C/C(=N\NC(=O)c1nc(C)cc(C)n1)c1ccccc1,3.33% (inactive)
16,O=C(Nc1cccn(Cc2c(Cl)cccc2Cl)c1=O)c1ccc(Cl)cc1,4.57% (inactive)
17,CC(C)CNC(=S)NNC(=O)c1nn(C)cc1Cl,7.68% (inactive)
18,Cc1cccc(NC(=O)c2ccc(OCC(=O)NCc3ccccc3)cc2)c1C,0.02% (inactive)
19,COC(=O)c1ccc(CSc2ccc3nnc(-c4ccccc4)n3n2)o1,-1.52% (inactive)
20,O=C(NC1CC1)c1ccc2c(c1)NC(=O)c1ccccc1S2,0.56% (inactive)

row,SMILES,inhibition
1,O=C(COC(=O)c1ccccc1NC(=O)c1ccco1)Nc1ccc2c(c1)OC(F)(F)O2,-1.26% (inactive)
2,O=S(=O)(NN=C1CCCCCCC1)c1ccc(Br)cc1,5.67% (inactive)
3,COc1ccc(-c2noc(-c3ccc(C)cc3)n2)cc1,-4.98% (inactive)
4,COC(=O)c1ccccc1OCC(=O)N1CCN(c2ccc(Cl)cc2)CC1,-4.75% (inactive)
5,O=C(c1ccc(CN2CCOCC2)cc1)N1CCN(c2ccccc2F)CC1,-2.74% (inactive)
6,c1ccc(-n2nc3ccccc3n2)cc1,1.16% (inactive)
7,Cc1cccc(N2CCN(C(=O)CN(C)S(=O)(=O)c3ccc4c(c3)CCC(=O)N4)CC2)c1C,3.05% (inactive)
8,Cc1cccc(NC(=S)Nc2ccc(Br)cc2)c1,1.26% (inactive)
9,COc1ccc(CCNC(=O)COC(=O)c2ccc[nH]c2=O)cc1,-5.04% (inactive)
10,CCOC(=O)c1sc(C)c2c1NC(C)(c1cccc3ccccc13)NC2=O (stereo not given),13.2% (inactive)
11,CC(C)C(=O)NC(NC(=S)NC1CCS(=O)(=O)C1)C(Cl)(Cl)Cl (stereo not given),2.04% (inactive)
12,C=CCOc1cccc(CNn2cn[nH]c2=S)c1,-3.4% (inactive)
13,S=C(NCCC1=CCCCC1)Nc1ccccc1,4.71% (inactive)
14,CCCn1c(C)cc(C(=O)COC(=O)c2c(C)nn(-c3ccccc3)c2C)c1C,0.32% (inactive)
15,Cc1ccc2c(Cl)c(C(=O)NCCCn3ccnc3)sc2c1,8.67% (inactive)
16,C=CCN1C(=O)C(Cc2cccc(Cl)c2)S/C1=N/N=C/c1ccco1 (stereo not given),2.87% (inactive)
17,CN(C)CCNC(=O)Nc1cccc(Cl)c1Cl,-7% (inactive)
18,COc1ccc(NC(=O)NC2CC3CCCC(C2)N3Cc2ccccc2)cc1 (stereo not given),-5.24% (inactive)
19,O=C(COC(=O)c1ccc(S(=O)(=O)N2CCc3ccccc3C2)cc1)NC(=O)NCc1ccco1,3.64% (inactive)
20,COc1ccc(C2=NO[C@@H]3C(=O)N(Cc4ccccc4)C(=O)[C@H]23)cc1OC,7.58% (inactive)

row,SMILES,inhibition
1,CC(=O)c1cc2c(cc1NC(=O)CN1CCCCCC1)OCO2,-6.18% (inactive)
2,Cc1ccc(-c2nn(-c3ccccc3)cc2/C=N/NC(=O)c2ccc3c(c2)OCO3)cc1,-6.96% (inactive)
3,Cc1ccc(N2C(=O)CC(Sc3ncn[nH]3)C2=O)cc1 (stereo not given),0.58% (inactive)
4,Oc1ccc(CNc2ccccc2O)cc1,-12.7% (inactive)
5,Cc1c(NC(=O)/C=C/C(=O)O)cccc1[N+](=O)[O-],-6.42% (inactive)
6,CCCOc1cc(C)c(S(=O)(=O)n2nnc3ccccc32)cc1C,-0.8% (inactive)
7,NC(=O)C1(N2CCCCC2)CCN(C(=S)Nc2ccc(Cl)cc2)CC1,-1.72% (inactive)
8,CCCOC(=O)c1[nH]c2c(c1C)C(=O)CC(c1cccs1)C2 (stereo not given),3.13% (inactive)
9,COCCN(C(=O)c1ccco1)c1nnc(-c2ccc(OC)cc2)s1,0.8% (inactive)
10,COc1cccc2c1OCC1COc3c(c(=O)n(C)c(=O)n3C)C21 (stereo not given),5.25% (inactive)
11,CCCc1nnc(NC(=O)c2cccs2)s1,-2.26% (inactive)
12,CCc1c(-c2ccccc2)nc(N)c(C#N)c1-c1cccs1,-6.33% (inactive)
13,COc1cccc(C(=O)NNC(=O)c2ccccc2Br)c1,-7.4% (inactive)
14,Cc1ccc(/C=N\n2c(-c3ccccc3)n[nH]c2=S)s1,-7.78% (inactive)
15,CCCc1nnc(NC(=O)CN2C(=O)c3ccccc3S2(=O)=O)s1,18.1% (active)
16,CCOC(=O)c1[nH]c(C)c(C(=O)OCC(=O)N2c3ccccc3CC2C)c1C (stereo not given),2.53% (inactive)
17,O=P(O)(CP(=O)(c1ccccc1)c1ccccc1)c1ccccc1O,4% (inactive)
18,CCOC(=O)C1=C(c2ccccc2)N=C2SCC(=O)N2C1c1ccc(O)c(OC)c1 (stereo not given),2.71% (inactive)
19,CC(=O)Nc1cccc(/C(C)=N/NC(=O)c2ccccc2Cl)c1,2.34% (inactive)
20,CC1=CC(C)(C)Nc2ccc(OC(=O)C(Cc3ccccc3)N3C(=O)C4CCCCC4C3=O)cc21 (stereo not given),-0.93% (inactive)
